{
  "source": "PubChem BioAssay AID710",
  "about": "(SRMLSC, 2007)",
  "note": "The whole screen tested about 98,000 compounds, of which about 150 (0.15%) were called active. This is one part of a sample in which actives are shown more often than they occur.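 How the source made its calls: active means growth inhibition above about 50% at one test dose (limit read from the data); inactive means the rest.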",
  "data": [
    {"assay": "antibacterial activity against E. coli BW25113 – strain BW25113, expanded library, OD600, primary screen (AID 710);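 further: growth measured after 20 h incubation at 37 °C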", "details": "OD600 absorbance, at 100 µM, active compounds read high", "values": [
      {"smiles": "CCOC(=O)CSc1ncc(-c2cccc(Cl)c2)cn1", "growth inhibition": "2% (inactive)"},
      {"smiles": "Cc1cc(OC(=O)c2c(Cl)cccc2Cl)nc(C)n1", "growth inhibition": "5% (inactive)"},
      {"smiles": "O=c1c2ccccc2c(-c2ccc(Br)cc2)nn1Cc1ccccc1", "growth inhibition": "-14% (inactive)"},
      {"smiles": "COc1ccc(/C=C2\\CCCC3C2=NN(C(=O)c2scnc2C)C3c2ccc(OC)cc2)cc1", "note": "(stereo not given)", "growth inhibition": "-16% (inactive)"},
      {"smiles": "Cn1ncc(Br)c1C(=O)NCc1cccs1", "growth inhibition": "5% (inactive)"},
      {"smiles": "O=C(N/N=C/C=C/c1ccccc1)C1CC1(c1ccccc1)c1ccccc1", "note": "(stereo not given)", "growth inhibition": "-15% (inactive)"},
      {"smiles": "COc1ccc(Nc2nc(-c3ccccc3)cs2)cc1", "growth inhibition": "-6% (inactive)"},
      {"smiles": "Cc1ccc(NC(=S)NC2CCCC2)cc1", "growth inhibition": "10% (inactive)"},
      {"smiles": "Cc1nnc(NC(=O)Nc2ccc(Cl)c(Cl)c2)s1", "growth inhibition": "-9% (inactive)"},
      {"smiles": "O=C(Cc1ccccc1)N/N=C/c1ccc(Cl)cc1Cl", "growth inhibition": "1% (inactive)"},
      {"smiles": "Cc1cc(NC(=O)CS(=O)(=O)c2cn(C)c3ccccc23)no1", "growth inhibition": "0% (inactive)"},
      {"smiles": "O=C(NC1(C(F)(F)F)NC(=O)N(Cc2cccnc2)C1=O)c1ccccc1Cl", "note": "(stereo not given)", "growth inhibition": "-1% (inactive)"},
      {"smiles": "COc1ccc(-c2nn(C)c(=O)c3ccccc23)cc1NC(=O)COc1ccccc1", "growth inhibition": "2% (inactive)"},
      {"smiles": "CCOc1ccc(N=C2NC(=O)S/C2=C\\c2ccc(O)cc2)cc1", "growth inhibition": "-8% (inactive)"},
      {"smiles": "CCCCc1nc(NCCN)c(C#N)c2c1CSC(C)(C)C2", "growth inhibition": "33% (inactive)"},
      {"smiles": "Cc1ccc(OCC(=O)Nn2cnc3ccccc32)cc1", "growth inhibition": "5% (inactive)"},
      {"smiles": "COc1ccccc1N(C)S(=O)(=O)c1ccc(C(=O)N2CCC(C(N)=O)CC2)cc1", "growth inhibition": "3% (inactive)"},
      {"smiles": "CCCCNC(=O)OC(C)CNC(=O)OC", "note": "(stereo not given)", "growth inhibition": "10% (inactive)"},
      {"smiles": "CCOc1ccc(OCC)c(-c2c(=O)n(OCc3ccc(Cl)cc3)c3ccccc3[n+]2[O-])c1", "growth inhibition": "-15% (inactive)"},
      {"smiles": "COC(=O)c1c(CCl)noc1C(=O)NC(C)C", "growth inhibition": "1% (inactive)"},
      {"smiles": "COC(=O)COc1ccc(S(=O)(=O)Nc2ccc(NC(C)=O)cc2)cc1", "growth inhibition": "0% (inactive)"},
      {"smiles": "COC(=O)c1sc2ncccc2c1OCc1ccc(Cl)cc1Cl", "growth inhibition": "-14% (inactive)"},
      {"smiles": "Cc1cc(C)cc(OCC(=O)Nc2nc3ccc([N+](=O)[O-])cc3s2)c1", "growth inhibition": "-14% (inactive)"},
      {"smiles": "Cc1ccc(NC(=S)NC(=O)c2ccc(-c3ccccc3)cc2)c(C)c1", "growth inhibition": "-9% (inactive)"},
      {"smiles": "CCN(CC)S(=O)(=O)c1ccc2c3c(cccc13)C(=O)S2", "growth inhibition": "1% (inactive)"},
      {"smiles": "Cc1ccc(C(=O)N2CCN(C(=O)N3CCOCC3)CC2)cc1", "growth inhibition": "0% (inactive)"},
      {"smiles": "N/C(=N\\OC(=O)Nc1ccc(Cl)c(Cl)c1)c1ncc(C(F)(F)F)cc1Cl", "growth inhibition": "8% (inactive)"},
      {"smiles": "COC(=O)c1ccc(NC(=O)c2ccccc2NS(=O)(=O)c2ccccc2)cc1", "growth inhibition": "4% (inactive)"},
      {"smiles": "O=C(NCc1cccnc1)c1cccnc1Sc1ccc(Cl)cc1", "growth inhibition": "10% (inactive)"},
      {"smiles": "O=C(c1ccc2c(c1)OCO2)N1CCN(C(=O)c2ccco2)CC1", "growth inhibition": "2% (inactive)"},
      {"smiles": "Cc1ccccc1OC/C(O)=C(\\C#N)c1nc2ccccc2[nH]1", "growth inhibition": "-10% (inactive)"},
      {"smiles": "CCCNC(=O)c1c(N)n(-c2ccc(S(N)(=O)=O)cc2)c2nc3ccccc3nc12", "growth inhibition": "-1% (inactive)"},
      {"smiles": "CCCCNc1ccc(C(=O)Nc2cccc(C)n2)cc1[N+](=O)[O-]", "growth inhibition": "4% (inactive)"},
      {"smiles": "COC(=O)[C@@H](NC(=O)Nc1cc(Cl)ccc1C)C(C)C", "growth inhibition": "2% (inactive)"},
      {"smiles": "O=[N+]([O-])c1ccccc1OCCCCN1CCCCC1", "growth inhibition": "8% (inactive)"},
      {"smiles": "Cc1ccc(C)c(N2C(=O)CS/C2=N\\NC(=O)c2ccccc2Cl)c1", "growth inhibition": "1% (inactive)"},
      {"smiles": "CC(=O)N1CCN(C(=O)Nc2cccc(C(F)(F)F)c2)CC1", "growth inhibition": "17% (inactive)"},
      {"smiles": "CCOc1ccc(NC(=O)c2ccccc2NS(C)(=O)=O)cc1", "growth inhibition": "-4% (inactive)"},
      {"smiles": "COc1cccc(N(CC(=O)NCCSc2ccccn2)S(C)(=O)=O)c1", "growth inhibition": "-2% (inactive)"},
      {"smiles": "CCOc1ccc(S(=O)(=O)Nc2nc3cc(OC)ccc3s2)cc1", "growth inhibition": "-6% (inactive)"},
      {"smiles": "ON=C1/C(=N\\O)CC2(C/C1=N/O)OCCO2", "growth inhibition": "57% (active)"},
      {"smiles": "CC(=O)c1ccc2c(c1)c1ccccc1n2CC(C)C", "growth inhibition": "-1% (inactive)"},
      {"smiles": "CCCOc1ccc(C2NC(=O)NC(c3ccccc3)=C2C(C)=O)cc1OCC", "note": "(stereo not given)", "growth inhibition": "-2% (inactive)"},
      {"smiles": "CNC(=S)NNC(=O)c1sccc1OCc1ccccc1", "growth inhibition": "-7% (inactive)"},
      {"smiles": "CC(C)(C)c1cc2cccnc2n1Cc1ccccc1", "growth inhibition": "9% (inactive)"},
      {"smiles": "CSc1ccccc1NC(=O)c1cc(C2CC2)on1", "growth inhibition": "6% (inactive)"},
      {"smiles": "CCOc1ccc(C(O)Cn2c(=N)n(CCN3CCCCC3)c3ccccc32)cc1", "note": "(stereo not given)", "growth inhibition": "-1% (inactive)"},
      {"smiles": "CC(=O)Nc1ccc(N2C(=O)CCC2=O)cc1C", "growth inhibition": "0% (inactive)"},
      {"smiles": "O=C(NC1CCN(C(=S)NCc2ccco2)CC1)c1ccc(F)cc1", "growth inhibition": "-4% (inactive)"},
      {"smiles": "Cc1ccc(-c2nnc(-n3nnc4ccccc43)c3ccccc23)cc1", "growth inhibition": "-7% (inactive)"},
      {"smiles": "NC(N)=N/N=C/c1ccc(OCc2ccc(Cl)cc2Cl)cc1", "growth inhibition": "97% (active)"},
      {"smiles": "C=CCOC(=O)C1=C(C)NC(SCC(=O)OCC)=C(C#N)C1c1ccc(C)cc1", "note": "(stereo not given)", "growth inhibition": "-10% (inactive)"},
      {"smiles": "Cc1cc(C)c2c(-n3cccc3)c(C(=O)NNS(=O)(=O)c3ccc(F)cc3)sc2n1", "growth inhibition": "16% (inactive)"},
      {"smiles": "COC(=O)CNS(=O)(=O)c1ccc(OC)cc1", "growth inhibition": "1% (inactive)"},
      {"smiles": "COc1ccc(S(=O)(=O)Nc2ccc(F)cc2)c(C)c1C", "growth inhibition": "11% (inactive)"}
    ]}
  ]
}
